From PubChem
A selection: hits, their analogues and other compounds. The true share with any hit is near 3.1%.
VDR inhibitor: vitamin D3 receptor (human) inhibition; VDR-SRC2-3 peptide fluorescence polarization, 2 h; Potency, µM, usual class: inhibitors; 400,000 tested, 0.93% active
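Reagent solutions, kept cold and dark, are dispensed first; compounds are then pinned in at 23 nl, plates briefly spun, and incubated 2 h at ambient temperature. Inhibition of VDR–SRC2-3 peptide binding is read by fluorescence polarization.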
PI4K2A block: blocks human PI4K2A kinase activity. Q9BTU6. purified PI4K2A, ADP-Glo luminescence, 1 h; active compounds read low. activity change, negative = inhibition, % at 76.9 µM. 420,000 tested, 0.13% active. AID 1346378; in the data active = activity change below about -50%; inconclusive = mostly about -30% to -49%
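ADP-Glo luminescence measured ADP generated by PI4K2A enzyme (4 ug/mL before mixing) with 1.2 mM PI substrate (pre-mix) and 300 microM ATP (pre-mix). Tris pH7.5 buffer with MgCl2, Triton X-100; 1 h reaction at ambient temperature.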
PLK1 PBD inh: blocks phosphopeptide binding to human PLK1 polo-box domain. Plk1 PBD binding of FITC phosphopeptide, fluorescence polarization. Potency, µM, usual class: inhibitors. 360,000 tested, 2.8% active. AID 720504; also: series mostly up to about 57 µM; nearly all actives have a fitted effect of over 65% in size
Target sequence (P53350 whole entry, looked up, the tested form may be a part): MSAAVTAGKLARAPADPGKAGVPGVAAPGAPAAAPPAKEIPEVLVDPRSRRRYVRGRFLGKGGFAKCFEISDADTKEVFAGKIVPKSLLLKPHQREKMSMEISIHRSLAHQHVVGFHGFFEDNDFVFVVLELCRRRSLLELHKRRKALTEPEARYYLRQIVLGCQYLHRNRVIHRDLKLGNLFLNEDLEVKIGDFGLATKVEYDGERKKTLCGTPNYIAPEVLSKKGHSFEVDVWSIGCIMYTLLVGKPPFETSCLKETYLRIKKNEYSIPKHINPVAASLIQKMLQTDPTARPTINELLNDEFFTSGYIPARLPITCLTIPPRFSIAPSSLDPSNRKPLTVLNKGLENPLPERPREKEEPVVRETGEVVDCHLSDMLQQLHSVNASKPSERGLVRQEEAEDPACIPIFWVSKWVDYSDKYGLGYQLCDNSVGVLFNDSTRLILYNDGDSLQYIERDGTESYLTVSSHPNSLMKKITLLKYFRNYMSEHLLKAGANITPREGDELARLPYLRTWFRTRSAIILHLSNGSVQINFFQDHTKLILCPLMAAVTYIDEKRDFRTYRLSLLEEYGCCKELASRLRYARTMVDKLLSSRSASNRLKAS
GCN5L2 inh: blocks human GCN5L2 histone acetyltransferase; GCN5L2 HAT assay, ThioGlo1 CoA-SH fluorescence; Potency, µM (series often up to 58.9 µM), actives largely listed as inhibitors; 390,000 tested, 0.21% active; AID 504327
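Titration-based screen in which CoA formation is detected via maleimide probe ThioGlo1 (50uM) turning fluorescent on thiol reaction; substrates H3(1-25) 75uM and acetyl-CoA 70uM, GCN5L2 20nM, 20 min incubation at room temperature.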
GLS inhibitor: blocks human kidney-isoform glutaminase activity; O94925; GLS enzymatic activity, qHTS titration; Potency, µM (doses to about 45.5 µM), hits mostly inhibitors; 410,000 tested, 0.21% active; AID 624170
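Enzyme dispensed in phosphate buffer (45 mM, pH 8.2, 0.02% Tween-20), compounds pinned in, then 1 mM L-glutamine solution and the glutamate oxidase–HRP–Amplex Red mix added; fluorescence read immediately and again after 30 min at room temperature.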
Large screens that a line does not name were inactive. Unless noted, calls follow the shape of the dose curve; as a rule, active = well fitted curve in the direction sought with a large enough effect; inconclusive = small, poorly fitted or top-dose-only effect, or another doubt; inactive = no such curve, though single readings can be large; an effect the other way counts as inactive or inconclusive.

CCCCCCCCCCCCCCCC(=O)N[C@H](CN1CCOCC1)[C@H](O)c1ccccc1	none (no result: PI4K2A block, PLK1 PBD inh, GLS inhibitor)
Cc1ccccc1NC(=S)C1=C(O)c2sccc2N(C)S1(=O)=O	VDR inhibitor inconclusive, PLK1 PBD inh inconclusive
CN(C)c1ccc(/C=C(\C#N)C(=O)c2ccccc2)cc1	none
CC(=O)Oc1ccc(C2(c3ccc(OC(C)=O)cc3)Oc3ccccc3NC2=O)cc1	none (no result: VDR inhibitor, PLK1 PBD inh, GCN5L2 inh)
Cc1cc(/C=C2\C(=N)N3C(SCc4ccccc4)=NSC3=NC2=O)c(C)n1Cc1ccccc1	none
CCCCOc1ccc(C2OC34CCCCC3C(C#N)(C#N)C2(C#N)C(=N)O4)cc1 (centres undefined)	VDR inhibitor inconclusive, PLK1 PBD inh 21µM
CCC(=O)N1CCc2cc(S(=O)(=O)NCCC(=O)Nc3cc(C)cc(C)c3)ccc21	PLK1 PBD inh 27µM
c1coc(-c2nnc3sc(C4CCCCC4)nn23)c1	PLK1 PBD inh 10.6µM
O=S(=O)(Cc1nnnn1-c1ccccc1)c1ccc(Cl)cc1	none
Cc1cc(C)nc(OC(C(=O)O)C(OCCc2ccccc2)(c2ccc(F)cc2)c2ccc(F)cc2)n1 (centres undefined)	VDR inhibitor inconclusive, PLK1 PBD inh inconclusive
Cc1cc(C2=NNC(=NC3CC3)SC2)c(C)n1-c1ccccc1F	VDR inhibitor inconclusive, PLK1 PBD inh 26.7µM
COc1ccc(NS(=O)(=O)c2c(C(=O)N3CCCCCC3)c(C)n(C)c2C)cc1OC	PLK1 PBD inh inconclusive
O=S(=O)(Nn1cnnc1)c1ccccc1Cl	PLK1 PBD inh 27µM, GCN5L2 inh inconclusive
CN(N)c1ccc2c(C(F)(F)F)cc(C(F)(F)F)nc2n1	PLK1 PBD inh 23.8µM
O=C(CSc1nccn(-c2cccc(F)c2)c1=O)Nc1ccc(Cl)cc1F	VDR inhibitor 89µM, PLK1 PBD inh inconclusive
COc1cccc(O)c1CN1CCC(n2nccc2NC(=O)c2ccc3c(c2)OCO3)CC1	none
O=C(ONC1=NCCCCC1)c1cccc([N+](=O)[O-])c1	GLS inhibitor 22.4µM
C=CC(C)N1C(=O)S/C(=C\c2ccc(N3CCOCC3)cc2C)C1=O (centres undefined)	PLK1 PBD inh inconclusive
CCOC(=O)c1c(N)sc(C(=O)OCCOC)c1C	VDR inhibitor 79µM, PLK1 PBD inh 9.5µM, GLS inhibitor inconclusive
CCCn1nnnc1NC(=O)c1cc(Cl)ccc1Cl	PLK1 PBD inh 27µM
COC(=O)c1ccccc1NC(=O)NCc1ccncc1	PLK1 PBD inh 21µM
CCOC(=O)c1c2c(n(Cc3ccccc3)c1C)C(=O)C(=O)c1ccccc1-2	VDR inhibitor 50µM, PI4K2A block inconclusive (no result: GCN5L2 inh)
O=C(CSc1ccc(Cl)cc1)NC(=O)c1ccccc1	PLK1 PBD inh 12µM
COc1ccc(CCNC(=S)Nc2ccccc2)cc1	none
OCC1=CC[N+]2(Cc3ccccc3)CCC(O)[C@@H]12 (some centres undefined)	none (no result: PI4K2A block, PLK1 PBD inh, GCN5L2 inh, GLS inhibitor)
O=C(CN1CCCCCC1)Nc1cc(C(F)(F)F)ccc1Cl	none
O=C(O)c1ccc(-n2cccc2/C=N\NC(=O)c2cc3cc(Br)ccc3o2)cc1	PLK1 PBD inh 21µM, GCN5L2 inh inconclusive
CCc1ccc(C2NC(=S)NC3=C2C(=O)CCC3)cc1 (centres undefined)	none
CC1C(=O)OC2C1CCC1(C)CCC(=O)C(C)C21 (centres undefined)	PLK1 PBD inh 29.9µM
CCS(=O)(=O)N1CCC(C(=O)NCc2cccnc2)CC1	none
C=C(c1ccc(C(=O)O)cc1)c1cc2c(cc1C)C(C)(C)CCC2(C)C	VDR inhibitor inconclusive, GCN5L2 inh 6.3µM (no result: PLK1 PBD inh)
C[C@H](O)[C@@H]1CN2CCc3c([nH]c4cccc(-c5ccccc5)c34)[C@@H]2C[C@@H]1N(C)C(=O)Nc1ccccc1	none (no result: VDR inhibitor, PLK1 PBD inh, GCN5L2 inh, GLS inhibitor)
O=C(COc1ccc(/C=C\[N+](=O)[O-])cc1)N1CCOCC1	VDR inhibitor inconclusive, PLK1 PBD inh inconclusive
Cc1nnc(N(C(=O)c2cnccn2)c2ccccc2)s1	PLK1 PBD inh 11µM
O=C(/C=C/c1ccccc1)c1ccc(O[C@H]2OC(CO)C(O)C(O)C2O)cc1O (some centres undefined)	VDR inhibitor 16µM (no result: PI4K2A block, PLK1 PBD inh, GLS inhibitor)
O=C(CCSc1nnc2ccc3ccccc3n12)Nc1ccc(F)cc1	PLK1 PBD inh 30µM
CC[C@@H](C)[C@H]1O[C@]2(CC[C@H]1C)C[C@@H]1C[C@@H](CC=C(C)[C@@H](O[C@H]3C[C@H](OC)[C@@H](O[C@H]4C[C@H](OC)[C@@H](O)[C@H](C)O4)[C@H](C)O3)[C@@H](C)C=CC=C3CO[C@@H]4[C@H](O)C(C)=C[C@@H](C(=O)O1)[C@]34O)O2	none (no result: PLK1 PBD inh, GLS inhibitor)
O=C(NCc1ccco1)c1cccnc1-c1nc2ccccc2s1	VDR inhibitor inconclusive, PLK1 PBD inh 24µM
Cc1nc(C)c(/C(O)=C\c2nc3ccc([N+](=O)[O-])cc3oc2=O)o1	GLS inhibitor 11µM
O=C(NCc1cccnc1)C1CCC(c2ccc(Cl)cc2)CC1 (centres undefined)	none
Cc1ccc(-n2nc(C(=O)N(C)Cc3ccccc3)c3c4ccccc4n(C)c3c2=O)cc1	none (no result: PLK1 PBD inh)
Cc1c(C(=O)NCc2ccccc2Cl)sc2nc3n(c(=O)c12)CCCC3	none (no result: PLK1 PBD inh)
O=C1/C(=C\c2ccc(O)c(O)c2)N=C2CCCCCN12	GLS inhibitor 2.5µM
O=C(N/N=C/c1ccco1)c1cccc(N2Cc3ccccc3C2)c1	VDR inhibitor inconclusive, PLK1 PBD inh 27µM
O=C1C2C3C=CC(C3)C2C(=O)N1/N=C/c1cn(Cc2ccccc2)c2ccccc12 (centres undefined)	none
CN(C)c1ccc(C(CNS(=O)(=O)c2ccc(Cl)cc2)N2CCCC2)cc1 (centres undefined)	none (no result: PLK1 PBD inh)
CCCOC(=O)c1cc(-c2ccc(C=O)o2)ccc1Cl	none
COc1ccc(S(=O)(=O)N2CC=C(C(=O)Nc3ccc(NC(C)=O)cc3)CC2)cc1	none
N[C@H]1CN(c2c(F)cc3c(=O)c(C(=O)O)cn(C4C[C@@H]4F)c3c2Cl)CC12CC2 (some centres undefined)	none (no result: VDR inhibitor, PLK1 PBD inh, GCN5L2 inh)
C=CCN(C)CC#Cc1ccccc1C	none (no result: VDR inhibitor, PLK1 PBD inh, GCN5L2 inh, GLS inhibitor)
CC1(C)C(=O)C=C[C@@]2(C)C1C=C[C@@]1(C)C2CC[C@@]2(C)C(c3ccoc3)OC(=O)C3OC312 (some centres undefined)	VDR inhibitor 3.5µM (no result: PI4K2A block, PLK1 PBD inh, GLS inhibitor)
O=C(Oc1cccc(Oc2ccccc2)c1)N1CCOCC1	none
Cc1ccc(-n2cccc2/C=C2/C(=N)N3C(=NC2=O)SN=C3S(C)(=O)=O)cc1Cl	VDR inhibitor inconclusive, PLK1 PBD inh 27µM
